According to ChEMBL document CHEMBL3988442, “University of Dundee, Small-Polar-MMV Screening Library” (2021):

Experiments:
[1] = molecular target: T1, Aspartate--tRNA(Asp/Asn) ligase (Mycobacterium tuberculosis (strain ATCC 25618 / H37Rv)) (UniProt P9WFW3); experiment: Assay for Asp RNA synthetase-1 from Mycobacterium tuberculosis; assay type: functional; set-up: scale not given: direction of the effect not stated beside the values; details: 30 µM; further: in the data most compounds retested in dose-response had high values
T1 sequence (whole entry): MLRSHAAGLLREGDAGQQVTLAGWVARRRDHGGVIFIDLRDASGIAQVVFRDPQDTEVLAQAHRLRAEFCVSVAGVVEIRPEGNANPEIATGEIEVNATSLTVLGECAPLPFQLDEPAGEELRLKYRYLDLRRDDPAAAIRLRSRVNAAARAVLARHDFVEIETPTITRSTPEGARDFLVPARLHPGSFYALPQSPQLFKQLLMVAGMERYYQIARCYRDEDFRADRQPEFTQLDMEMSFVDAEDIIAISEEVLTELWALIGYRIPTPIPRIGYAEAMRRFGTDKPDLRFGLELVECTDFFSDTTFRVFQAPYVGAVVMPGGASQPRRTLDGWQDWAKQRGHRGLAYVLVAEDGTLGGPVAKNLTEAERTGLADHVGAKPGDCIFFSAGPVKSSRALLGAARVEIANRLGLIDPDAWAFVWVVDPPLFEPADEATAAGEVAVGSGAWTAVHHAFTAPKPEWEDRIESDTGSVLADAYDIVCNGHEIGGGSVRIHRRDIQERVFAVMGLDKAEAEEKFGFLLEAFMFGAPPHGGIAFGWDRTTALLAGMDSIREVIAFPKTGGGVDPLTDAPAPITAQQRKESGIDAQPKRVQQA

[2] = molecular target: Shiga toxin 2 (Escherichia coli O157:H7) (UniProt P09385+P09386); experiment: E. coli 0.157:H7 Shiga Toxin SOP - stx2 screening assay; assay type: functional; set-up: scale not given: direction of the effect not stated beside the values; details: 30 µM

## CC(C)CN1CCC2(CCN(Cc3ccoc3)CC2)C1=O
[1]
  Percent Effect: 6.3%
[2]
  Percent Effect: -11.6%

## CCc1nccn1C1CCCN(C(=O)c2ccc3[nH]cnc3c2)C1 (configuration not stated)
[1]
  Percent Effect: 0.869%
[2]
  Percent Effect: 11.5%

## CC(NC(=O)N(C)Cc1ccsc1)c1ccc2c(c1)CCC(=O)N2 (configuration not stated)
[1]
  Percent Effect: -2.72%
[2]
  Percent Effect: 29%

## O=C(CCCc1nnc(-c2ccccc2)o1)N1CCN(CCO)CC1
[1]
  Percent Effect: 2.54%
[2]
  Percent Effect: -26.3%

## CC(C(=O)NCc1ccc(-n2cncn2)nc1)n1ccnc1 (configuration not stated)
[1]
  Percent Effect: 5.56%
[2]
  Percent Effect: 19.8%

## CC(C)CCN1CN=C(NS(=O)(=O)c2ccc(F)cc2)NC1
[1]
  Percent Effect: -1.13%
[2]
  Percent Effect: -27.2%

## Cn1cc(C2CCCN2C(=O)CCCOCc2ccccc2)cn1 (configuration not stated)
[1]
  Percent Effect: -6.77%
[2]
  Percent Effect: -16.1%

## O=C(COc1ccccc1)N1CCC[C@]2(C[C@H](OCC3CC3)CO2)C1
[1]
  Percent Effect: 1.3%
[2]
  Percent Effect: -10.4%

## Cc1cnn(CC2CN(Cc3nc4ccccc4nc3C)CCO2)c1 (configuration not stated)
[1]
  Percent Effect: -3.52%
[2]
  Percent Effect: -0.0617%

## COc1cccc(N2CCN(Cc3ncc[nH]3)CC2=O)c1
[1]
  Percent Effect: 0.446%
[2]
  Percent Effect: -4.16%

## CNS(=O)(=O)c1cccc(C(C)NCc2nccn2C(C)C)c1 (configuration not stated)
[1]
  Percent Effect: -2.07%
[2]
  Percent Effect: -29.6%

## CC(C)c1nnc2n1CCN(CC(=O)Nc1sccc1C#N)C2
[1]
  Percent Effect: 8.51%
[2]
  Percent Effect: 16.9%

## CCS(=O)(=O)N1CC[C@H](OC)[C@@H]1Cc1ccncc1
[1]
  Percent Effect: -2.52%
[2]
  Percent Effect: -2.84%

## O=C(CCC1CCCC1)N1CCC(c2ncc3c(n2)CCNC3)CC1
[1]
  Percent Effect: -3.47%
[2]
  Percent Effect: -54.5%

## NC(=O)c1cnn2c1NCC(CNCCCOc1ccccc1F)C2 (configuration not stated)
[1]
  Percent Effect: -0.278%
[2]
  Percent Effect: 17.4%

## CO[C@H]1CCN(C(=O)Cc2ccccn2)[C@H]1Cc1ccncc1
[1]
  Percent Effect: 3.54%
[2]
  Percent Effect: -1.46%

## O=C(NCC1CC1)C1CN(C(=O)c2ccncc2)CC12CCOCC2 (configuration not stated)
[1]
  Percent Effect: 3.22%
[2]
  Percent Effect: -21.5%

## C=Cc1ccc(C(=O)N2CCCC(Nc3ccc(F)cc3)C2)cc1 (configuration not stated)
[1]
  Percent Effect: -0.502%
[2]
  Percent Effect: -4.33%

## CN(C)CCN1CCO[C@H]2CN(Cc3cnn(C)c3)C[C@H]21
[1]
  Percent Effect: -1.31%
[2]
  Percent Effect: -7.4%

## Clc1ccc(OCCCN2CCN(c3cnccn3)CC2)cc1
[1]
  Percent Effect: 1.06%
[2]
  Percent Effect: -6.97%

## CN(C)CC1CN(C(=O)NCc2ccccc2)Cc2nccn2C1 (configuration not stated)
[1]
  Percent Effect: -0.114%
[2]
  Percent Effect: -2.62%

## O=C(NCc1ccccn1)N(Cc1ccc(F)cc1F)C1CC1
[1]
  Percent Effect: -1.6%
[2]
  Percent Effect: 10.3%

## CCc1nc(CN2CCCN(C(=O)CCSC)CC2)cs1
[1]
  Percent Effect: -2.35%
[2]
  Percent Effect: -65.7%

## CC(C)C1CN(C(=O)c2ccc(N3CCCC3)nc2)CCS1 (configuration not stated)
[1]
  Percent Effect: 12.9%
[2]
  Percent Effect: -43%

## COc1ccc(C(=O)NS(=O)(=O)c2cncc(Br)c2)cc1OC
[1]
  Percent Effect: 0.457%
[2]
  Percent Effect: 3.4%

## CC(=O)N1CC(Cc2nccc3ccn(C)c23)C1
[1]
  Percent Effect: 1.31%
[2]
  Percent Effect: -32.1%

## CCc1ncc2c(n1)CN(Cc1nc(-c3ccsc3)no1)CC2
[1]
  Percent Effect: -0.759%
[2]
  Percent Effect: 13.8%

## Cn1cc(-c2csc(N3CCN(C(=O)OC(C)(C)C)CC3)n2)cn1
[1]
  Percent Effect: 0.501%
[2]
  Percent Effect: -1.73%

## Cc1noc(C)c1CN1CCN(Cc2nccn2C)C(C)C1 (configuration not stated)
[1]
  Percent Effect: -3.74%
[2]
  Percent Effect: 1.27%

## Cc1ccc(C(=O)NS(=O)(=O)c2ccccc2C)c(=O)[nH]1
[1]
  Percent Effect: -0.991%
[2]
  Percent Effect: 10.2%

## O=C(CCn1ccc2cc(Br)ccc21)NCc1ccc(C(=O)O)cc1
[1]
  Percent Effect: 8.3%
[2]
  Percent Effect: 30.7%

## CN(CCCOc1ccccc1)C(=O)CN1CCc2cncnc2C1
[1]
  Percent Effect: 5.73%
[2]
  Percent Effect: 9.42%

## CC(C(=O)N1CCCN(c2ncccc2C#N)CC1)n1cccn1 (configuration not stated)
[1]
  Percent Effect: -4.27%
[2]
  Percent Effect: 31.7%

## CC(C)c1cc(NC(=O)c2ccc(C(=O)NC(C)(C)C)cc2)[nH]n1
[1]
  Percent Effect: -0.941%
[2]
  Percent Effect: -39.3%

## Cc1cc(C(=O)N2CC[C@@H]3CN(c4ncccn4)CCO[C@@H]3C2)c(C)o1
[1]
  Percent Effect: 7.23%
[2]
  Percent Effect: -7.5%

## Cn1cc(C(=O)NC2CCN(C(=O)NCC3CCSCC3)CC2)cn1
[1]
  Percent Effect: 3.16%
[2]
  Percent Effect: -2.79%

## CCOCC1CN(Cc2cnn(C)c2)Cc2ncn(CC3CC3)c21 (configuration not stated)
[1]
  Percent Effect: 2.64%
[2]
  Percent Effect: 3.02%

## O=C(NC[C@H]1OC[C@@H]2CCN(C(=O)c3ccco3)C[C@@H]21)C1CC1
[1]
  Percent Effect: 3.37%
[2]
  Percent Effect: -7.69%

## CC(O)CN1CCN(Cc2nnc(C3CC3)o2)CC1 (configuration not stated)
[1]
  Percent Effect: 0.971%
[2]
  Percent Effect: -17.9%

## c1ccc(-c2noc(CN3CCC(c4ccn[nH]4)CC3)n2)cc1
[1]
  Percent Effect: 0.903%
[2]
  Percent Effect: -15.7%

## CC(c1nc(C2CC2)no1)N1CCN(Cc2ccsc2)CC1 (configuration not stated)
[1]
  Percent Effect: -4.63%
[2]
  Percent Effect: -11.4%

## O=C(NCC1CC1)[C@@H]1CCO[C@@H]2CCN(Cc3ccco3)C[C@H]21
[1]
  Percent Effect: 7.48%
[2]
  Percent Effect: -6.74%

## O=C(c1ncccn1)N1C[C@H]2CCC[C@@]2(COCc2ccncc2)C1
[1]
  Percent Effect: -2.08%
[2]
  Percent Effect: -24.5%

## COc1ccc(F)cc1C(=O)N(C)Cc1cc(C)on1
[1]
  Percent Effect: -3.3%
[2]
  Percent Effect: -29.3%

## COCc1ccccc1CNCc1c(C)nn(C)c1N(C)C
[1]
  Percent Effect: 0.533%
[2]
  Percent Effect: 22.6%

## CCCc1nnsc1C(=O)NCC1CCN(c2ccccn2)CC1
[1]
  Percent Effect: -7.59%
[2]
  Percent Effect: -0.668%
